In PubChem BioAssay (NCI):
This is part of a sample that, as a whole, favours compounds with a hit. Of some 79,000 tested, about 15% had one in any assay. Unmarked numbers belong to inactive results. The source made the active and inactive calls. No stated cut-off is given here; in the data, active means growth inhibition above about 70%; inactive means the rest.

assay: NCI Yeast Anticancer Drug Screen. Data for the mec2-1 strain (AID 157); settings: S. cerevisiae mec2-1 strain, at 11.0 µM, hits give high values
In short: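 Each compound was tested on mec2-1 yeast, a strain altered in DNA damage repair or cell cycle control. Growth inhibition is reported relative to vehicle.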

Point of comparison: `CCOC(=O)C(C(=O)OCC)=P(c1ccccc1)(c1ccccc1)c1ccccc1`, growth inhibition 0%. Against it:
- O=C1/C(=C/c2ccccc2)CCCC1CN1CCCCC1 (centres undefined) — higher, 34%
- C#CCN(Cc1ccc2nc(N)[nH]c(=O)c2c1)c1ccc(C(=O)NC(CCC(=O)O)C(=O)O)cc1 (centres undefined) — higher, 17%
- CCOC1(c2cccc([N+](=O)[O-])c2)c2ccccc2Oc2ccccc21 — the same, 0%
- O=C(O)CNC(=S)Nc1ccccc1 — lower, -8%
- N/C(=N/N=C/c1cc(Br)cc(Br)c1O)NO — lower, -6%
- C[Si](C)(C)/C=C/CCNC(C#N)c1ccccc1 (centres undefined) — higher, 43%
- CCCCCCCCCCCCCCCCOP(=O)(O)OCC(N)C(=O)O (centres undefined) — higher, 50%
- CC1=C(C(=O)NCc2ccccc2)C(c2ccccc2)C(C(=O)NCc2ccccc2)=C(C)N1 — lower, -3%
- COc1cc2ccnc(-c3c4ccccc4c(N)c4c(OC)c(OC)ccc34)c2cc1OC — higher, 1%
- CCOC(=O)C(Br)C(Br)c1ccccc1Cl (centres undefined) — higher, 47%
- CCOC(=O)C1=C(C)NC(C)=C(C(=O)OCCNC(=O)c2ccc(N=[N+]=[N-])cc2)C1c1ccccc1C(F)(F)F (centres undefined) — lower, -2%
- Cc1cc(C)c(NC(=S)NC(=O)c2ccccc2)cc1C — lower, -49%
- COc1c(O)c(C=O)c(Br)c(C=O)c1O — higher, 14%
- Cc1c(C)c(C)c(CSC(=N)N)c(C)c1C — lower, -69%
- O=C(CSC(=S)N1CCCCC1)Nc1nc2c(s1)CCCC2 — higher, 1%
- CNC(=O)OCc1c(COC(=O)NC)c(-c2ccc(Cl)cc2)n2c1CCC2 — lower, -37%
- CC(=O)OC1CC2C(C)(C)C(=O)C=C[C@]2(C)C2CCC3(C)C(=CCC3[C@H](CO)C[C@H](O)C(=O)C(C)(C)O)[C@]12C (some centres undefined) — lower, -77%
- CCCCCCOC(=O)NCCOC(=O)Nc1ccccc1 — higher, 3%
- C[C](C)(C)[Ge]([O][Ge]([c]1ccccc1)[c]1ccccc1)([O][Ge]([c]1ccccc1)[c]1ccccc1)[C](C)(C)C — higher, 60%
- CCc1c(Cl)c(C)cc(O)c1Cl — higher, 5%
- Cc1nc(Nc2ccccc2[N+](=O)[O-])sc1C(=O)CC(=O)C(=O)Nc1c(C(C)C)cccc1C(C)C — higher, 3%
- CCCCCCC(O)CNCc1ccnc2ccc(OC)cc12 (centres undefined) — higher, 15%
- C=C1CCC(O)C/C1=C/C=C1\CCCC2(C)C1CCC2C(C)CCCC(C)C (centres undefined) — lower, -18%
- NC1=NNC2(C(N)=N1)c1ccccc1-c1ccccc12 — higher, 11%
- COc1cc2cc3c4cc(OC)c(OC)cc4cc[n+]3c(C)c2cc1OC — lower, -7%
- COC(=O)NC1C(C)OC(OC2C/C=C(/C)C3C=CC4C(OC5CC(OC6CC(O)C(OC7CC(O)C(OC)C(C)O7)C(C)O6)C(O)C(C)O5)C(C)CC(C)C4C3(C)/C(O)=C3\C(=O)OC4(CC(C)C(CO)=CC4/C=C\2C)C3=O)CC1(C)[N+](=O)[O-] (centres undefined) — lower, -4%
- O=C1CSC(c2cccc(Cl)c2)N1c1ccc(-c2ccc(-n3c(-c4ccccc4)nc4ccccc4c3=O)cc2)cc1 (centres undefined) — higher, 6%
- COc1ccc(N=CN(C)C)c(C)c1 — lower, -43%
- Cc1cc(S(=O)(=O)Nc2nnc3cnc4ccccc4n23)c(S)cc1Cl — higher, 6%
- O=C(Oc1ccc2c(c1)CN(Cc1ccccc1)CO2)c1ccccc1 — higher, 3%
- CN(C)[C@@H]1C(=O)C(C(N)=O)=C(O)[C@@]2(O)C(=O)C3=C(O)c4c(O)cccc4C[C@H]3C[C@@H]12 — higher, 1%
- Cc1nc2c(Br)cc(Br)cc2c(=O)n1-c1ccccc1NC1OCC(O)C(O)C1O (centres undefined) — higher, 14%

For `O=[N+]([O-])c1cc(S(=O)(=O)Nc2ccccc2)ccc1Nc1ccccc1`, the growth inhibition was 93% (active).
In the case of `CNCCCNc1c2ccccc2nc2cccc([N+](=O)[O-])c12`, the growth inhibition was 92% (active).
In the case of `O=[N+]([O-])c1cccc2nc3ccccc3c(NCCCn3ccnc3[N+](=O)[O-])c12`, the growth inhibition was 88% (active).
In the case of `Cc1c2cccc(Sc3ccccc3)c2c2c3c(cccc13)[S+](c1ccccc1)C2` (centres undefined), the growth inhibition was 98% (active).
For `O=[N+]([O-])c1ccc2c(c1)/C(=N/N=C1c3ccccc3Cc3ccccc31)c1cc([N+](=O)[O-])cc([N+](=O)[O-])c1-2`, the growth inhibition was 99% (active).
With `Cc1cc(N(CCOS(C)(=O)=O)CCOS(C)(=O)=O)ccc1C=Nc1ccc(-c2nc(Cc3ccccc3)sc2C)cc1` the growth inhibition was 72% (active).
